Laboratory results as given in article PMC4336329 (PLoS ONE, 2015).
The whole screen tested about 310,000 compounds, of which about 2,200 (0.71%) showed an effect of 50% or more. The effect is printed as a negative number. Only a selection was taken, and strong results are over-represented in it overall.

Molecular target: human ether-à-go-go-related gene (hERG) potassium channel (human, UniProt Q12809)
Assay: primary screen, population patch clamp on CHO cells stably expressing hERG; higher = less effect of the substance

human ether-à-go-go-related gene (hERG) potassium channel, sequence (Q12809 whole entry, looked up): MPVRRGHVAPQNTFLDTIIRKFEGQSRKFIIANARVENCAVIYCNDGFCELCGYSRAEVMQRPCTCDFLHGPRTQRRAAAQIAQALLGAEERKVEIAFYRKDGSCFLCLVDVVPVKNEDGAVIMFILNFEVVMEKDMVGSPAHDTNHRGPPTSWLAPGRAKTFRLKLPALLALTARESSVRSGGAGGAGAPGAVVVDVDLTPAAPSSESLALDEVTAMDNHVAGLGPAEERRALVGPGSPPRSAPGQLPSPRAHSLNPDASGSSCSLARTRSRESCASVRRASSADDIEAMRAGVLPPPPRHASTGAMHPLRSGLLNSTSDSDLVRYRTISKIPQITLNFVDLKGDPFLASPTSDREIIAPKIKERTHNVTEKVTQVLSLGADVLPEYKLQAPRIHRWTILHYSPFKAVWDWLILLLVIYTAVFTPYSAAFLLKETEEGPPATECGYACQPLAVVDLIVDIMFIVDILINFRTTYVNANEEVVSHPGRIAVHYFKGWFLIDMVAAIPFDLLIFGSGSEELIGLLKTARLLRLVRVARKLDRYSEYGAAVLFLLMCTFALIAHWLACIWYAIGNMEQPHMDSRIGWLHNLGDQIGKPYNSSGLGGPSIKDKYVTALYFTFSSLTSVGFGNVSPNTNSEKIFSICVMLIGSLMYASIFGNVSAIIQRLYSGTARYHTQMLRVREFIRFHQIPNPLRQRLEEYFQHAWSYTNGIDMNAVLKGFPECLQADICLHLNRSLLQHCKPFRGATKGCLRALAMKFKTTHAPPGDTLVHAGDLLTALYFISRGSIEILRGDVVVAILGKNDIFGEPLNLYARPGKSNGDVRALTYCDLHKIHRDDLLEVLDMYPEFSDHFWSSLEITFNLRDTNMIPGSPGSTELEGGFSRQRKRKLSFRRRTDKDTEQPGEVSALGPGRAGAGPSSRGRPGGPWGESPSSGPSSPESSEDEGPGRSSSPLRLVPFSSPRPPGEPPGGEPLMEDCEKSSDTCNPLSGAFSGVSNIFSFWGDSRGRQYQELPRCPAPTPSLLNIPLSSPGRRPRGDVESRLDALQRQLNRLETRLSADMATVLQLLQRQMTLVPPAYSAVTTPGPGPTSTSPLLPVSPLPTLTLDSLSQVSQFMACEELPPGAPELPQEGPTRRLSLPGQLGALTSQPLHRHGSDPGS

Row | Compound | hERG current change (%, negative = inhibition) at 1uM [%]
1 | COCCOc1ccc(C(F)(F)F)cc1NC(=O)c1ccc(C(F)(F)F)cc1 | 4.7
2 | CN(C)CCCN(C(=O)c1cccs1)c1nc(-c2ccccc2)cs1 | -50.7
3 | Cc1ccc(C)c(NC(=S)NNC(=O)c2csc(C(C)C)c2)c1 | 0.742
4 | O=C(CN1CCN(c2ccc([N+](=O)[O-])cc2)CC1)Nc1ccccn1 | -75.8
5 | O=C(CN=C1NS(=O)(=O)c2ccccc21)OCC(=O)c1ccccc1 | 10.8
6 | C=CCn1c(O)c(C(C)=NCCN2CCCCC2)c(=O)[nH]c1=O | 8.8
7 | CCS(=O)(=O)N1CCN(Cc2ccc([N+](=O)[O-])cc2)CC1.O=C(O)C(=O)O | 9.38
8 | CSc1cccc(CN2CCCC(CNC(=O)c3ccc(F)cc3)C2)c1 (stereo not shown) | -19.1
9 | COc1ccc(C(=O)C2CCN(C(=O)c3ccc(C)cc3)CC2)cc1 | -47.7
10 | O=C(COc1ccc2ccccc2c1)N1CCN(C2CCN(Cc3ccccc3)CC2)CC1 | -69.6
11 | CCN(CC)CCCN(C(=O)c1ccc(OC)cc1)c1nc(-c2ccc(OC)cc2)cs1 | -15.5
12 | CCOC(=O)N1CCC(NC(=O)C2CCCN(Cc3nc(-c4cccc(Cl)c4)oc3C)C2)CC1 (stereo not shown) | -50.4
13 | CC(=O)c1ccc(NC(=O)C(C)N(C)CC(=O)Nc2ccccc2Cl)cc1 (stereo not shown) | 14.4
14 | COc1ccc(C[C@H]2CN3C(=NC[C@@H]3Cc3ccccc3)N2CCNC(=O)c2ccc(C)c(Br)c2)cc1 | -16.7
15 | COc1ccc(NC(=O)CN(C)C(=O)CCCc2nc3ccccc3s2)cc1 | -15.7
16 | O=C(Nc1ccc2c(c1)OCO2)C1CCN(C(=O)c2ccc(Cl)cc2)CC1 | -59.6
17 | Cc1ccnc(NC(=O)Cn2cc([N+](=O)[O-])cn2)c1 | 10.4
18 | C/C=C(\C)C(=O)NCCN1C2=NC[C@H](Cc3ccc(O)cc3)N2C[C@@H]1Cc1ccc(OC)cc1 | 10.6
19 | O=C(NNC(=O)c1cccs1)c1ccccc1 | 5.51
20 | CN(C)C1=NC[C@H](Cc2ccccc2)N1CCCCc1ccccc1 | -42.2
21 | CCOC(=O)N1CCN(C(=O)/C(=C/c2cccc3ccccc23)NC(=O)c2ccc(OC)cc2)CC1 | -10.5
22 | CCc1cccc2c(C=C(C#N)C#N)cn(CC(=O)N3CCCC3)c12 | 2.04
23 | Cc1cc(C)nc(/N=C(\N)Nc2ccc(-c3ccccc3)cc2)n1 | -59.8

Row | Compound | hERG current change (%, negative = inhibition) at 1uM [%]
24 | CC(=O)N1CC(C)Sc2ccc(S(=O)(=O)NCc3ccc(Cl)cc3)cc21 (stereo not shown) | 1.91
25 | Cl.OC(c1cccc(Cl)c1)(c1cccc(Cl)c1)C1CN2CCC1CC2 (stereo not shown) | -69.6
26 | COc1cc(SC)ccc1C(=O)N1CCc2ccccc21 | 13.9
27 | Cn1nc(C(F)(F)F)cc1Oc1ncc(C(F)(F)F)cc1Cl | 12.5
28 | COc1cccc(/C=C2\SC(N)=NC2=O)c1OS(=O)(=O)c1ccccc1 | 2.6
29 | O=c1c2ccccc2nc2n1CC/C2=C\N1CCN(c2ccc([N+](=O)[O-])cc2)CC1 | -62.1
30 | CC(CCc1ccccc1)NCC(O)c1cccc([N+](=O)[O-])c1.Cl (stereo not shown) | -8.42
31 | Cc1cc(Nc2cccc([N+](=O)[O-])c2)c2cccc(C)c2n1.Cl | -73.5
32 | O=C(COC(=O)c1ccccn1)NC(=O)c1ccccc1 | -5.45
33 | CCOC(=O)C1(CCOc2ccccc2)CCN(Cc2cccn2-c2cccnc2)CC1 | 9.53
34 | CCN1CCN(c2ccc(S(=O)(=O)N3CCCCC3)cc2NC(=O)c2ccc([N+](=O)[O-])o2)CC1 | -73.3
35 | COc1cccc(OC)c1C(=O)Nc1nc2ccc([N+](=O)[O-])cc2s1 | 16.1
36 | CN(C)CCCN(C(=O)c1ccco1)c1nc2ccc(Cl)cc2s1.Cl | -14.7
37 | Cc1ccc(CNC(=O)c2nn(C)c(C)c2[N+](=O)[O-])cc1 | 5.74
38 | COc1ccc(-c2cc(C(=O)NCCc3ccc(S(N)(=O)=O)cc3)c3ccccc3n2)cc1 | 11.6
39 | O=C(NC12CC3CC(CC(C3)C1)C2)c1ccc(-c2cccc(Cl)c2)o1 | 21.9
40 | COc1cc2c(cc1OC)CN(CCC(C)c1ccc(Cl)cc1)CC2.O=C(O)/C=C\C(=O)O (stereo not shown) | -50.5
41 | CCCCON1C(=O)c2cccc3cccc(c23)C1=O | 8.5
42 | COc1ccc(-c2csc(N(CCCN(C)C)C(=O)c3ccccc3Cl)n2)cc1.Cl | -12.5
43 | COC(=O)c1ccc(/C=N/NC(=O)C2CC(=O)N(c3ccc(F)cc3)C2)cc1 (stereo not shown) | 16.8
44 | CCCn1c(=N)n(CC(O)COc2cccc(C)c2)c2ccccc21.Cl (stereo not shown) | -60
45 | COc1ccc(-c2nnc3ccc(SCC(=O)N4CCCCC4)nn23)cc1OC | 6.34
46 | COc1cc2c(cc1OC)C(COc1cc(C)cc(C)c1)N(C(C)=O)CC2 (stereo not shown) | 2.4

Row | Compound | hERG current change (%, negative = inhibition) at 1uM [%]
47 | CSc1ccc(CN2CCN(C(=O)c3ccncc3)CC2)cc1 | -0.743
48 | CC(C)N1CCc2c(sc(NC(=O)CCS(=O)(=O)c3ccccc3)c2C(N)=O)C1.Cl | -2.04
49 | C/C(=N/NC(=O)c1ccc(Br)o1)c1ccc(C)o1 | 0.861
50 | Cc1cccn2c(=O)c3cc(C(=O)NC4CCCCCC4)sc3nc12 | 15.1
51 | C=CC(=O)NC(C)(C)CCN1CCOCC1 | 8.55
52 | O=C(CSCc1c(F)cccc1Cl)NCC1CCCO1 (stereo not shown) | -1.83
53 | CC(=O)NS(=O)(=O)c1ccc(NC(=O)C2C3C=CC(C3)C2C(=O)O)cc1 (stereo not shown) | 7.33
54 | COc1ccc(N2CCN(CC(=O)Nc3ccc(SC(F)F)cc3)CC2)cc1 | -35.8
55 | Cc1[nH]nc(NCCO)c1[N+](=O)[O-] | -3.88
56 | COc1ccc(-c2noc(CCC(=O)NCCCN3CCC(Cc4ccccc4)CC3)n2)cc1 | -84.9
57 | COc1ccc(OC)c(C(O)c2nc3ccccc3n2C(C)C)c1 (stereo not shown) | 12.9
58 | CCOc1ccc(N(C(=O)CNS(=O)(=O)c2ccccc2)C(CC)C(=O)NCc2ccco2)cc1 (stereo not shown) | 4.35
59 | CCN1/C(=C/c2ccc3ccccc3[n+]2CC)C=Cc2ccccc21.[Cl-] | -89.5
60 | COc1ccc(/C=C/CN2CCC(Oc3ccc(C(=O)N4CCCCC4)cc3)CC2)cc1 | -15.6
61 | N=c1c(C(=O)NC2CCCCC2)cc2c(=O)n3ccccc3nc2n1Cc1ccccc1 | -10.1
62 | COc1cc(-c2nc3cnccc3n2C)cc(OC)c1OC | 2.44
63 | CCCn1c(SCC(=O)N2CCN(c3ccccc3)CC2)nc2ccccc2c1=O | -4.8
64 | CC(CCc1ccccc1)N(C)CC(O)c1cccc([N+](=O)[O-])c1.Cl (stereo not shown) | -56.8
65 | CCOC(=O)N/N=C/c1ccc(C)o1 | 5.21
66 | CCCCn1c(SCC(=O)N2CCOCC2)nc2ccccc2c1=O | -39.4
67 | NC(=O)[C@H]1CC2(CC(c3cccc(NC(=O)CC(c4ccccc4)c4ccccc4)c3)=NO2)CN1C(=O)CC(c1ccccc1)c1ccccc1 (stereo partly shown) | 14.8
68 | CCc1ccc(CN2CCC(Oc3ccc(C(=O)N4CCCC4)cc3)CC2)cc1 | -77.5
69 | C/C(N)=C(/C#N)C(=O)CSc1nc2ccccc2[nH]1 | 5.05

Row | Compound | hERG current change (%, negative = inhibition) at 1uM [%]
70 | CNC(=O)c1[nH]cnc1C(=O)N[C@@H](CC(C)C)C(=O)OCc1ccccc1 | -51.8
71 | CCOC(=O)CNc1c(-c2ccc(OC)cc2)nc2ccc(Cl)cn12 | -68.4
72 | CC(=O)NCCOc1ccc(C(=O)O)cc1 | 6.2
73 | COc1cccc2c1OCC(C(=O)OCc1cccnc1)=C2 | 10.4
74 | Cn1c([O-])c(Cc2cccc(Cl)c2Cl)c(=O)n(C)c1=O.[NH4+] | 17.5
75 | Cl.Nc1ccc2c(c1)OCCOCCOCCOCCOCCO2 | -12.2
76 | COc1ccc2c(c1)CCc1c(C(=O)N3CCCCCC3)noc1-2 | -1.37
77 | COc1cc(C(CCN2CCCCC2)c2c(OC)cc(OC)c3c(C)cc(=O)oc23)cc(OC)c1OC (stereo not shown) | -96.3
78 | O=C(CC(=O)N/N=C/c1ccccc1)NCc1ccccc1 | 8.85
79 | COc1cccc(C(=O)C2CCCN(Cc3ccc(OC)c(Cn4cncn4)c3)C2)c1 (stereo not shown) | -20.2
80 | O=C(Nc1ccc(Nc2ccccc2)cc1)C(Cl)(Cl)Cl | 7.95
81 | O=C(Nc1ccc(-c2nc3ccccc3o2)cc1)c1cc(-n2cnnc2)ccc1Cl | 6.74
82 | Cc1ccc(CNS(=O)(=O)/C=C/c2ccc3c(c2)OCO3)cc1 | -0.964
83 | COCCCNC(=S)N1CCN(c2ccccc2)CC1 | 18.3
84 | CCc1nc(SCC(=O)NC2CC2)c2c(C)c(C)sc2n1 | -4.16
85 | C=CCOc1ccccc1CN1CCC(CO)(CCOc2ccccc2)CC1 | -61.4
86 | CN1CCN(c2ccc([N+](=O)[O-])cc2NC(=O)c2ccco2)CC1 | -22.4
87 | O=C(CN1CCN(CC(=O)Nc2ccc(-c3ccccc3)cc2)CC1)Nc1ccc(F)cc1 | -13.7
88 | Cc1ccc(Nc2nc(N)nc(CN3CCc4ccccc4C3)n2)cc1 | -31.5
89 | O=C(O)C(=O)O.OC(COCc1ccco1)CN1CCN(c2ccccc2)CC1 (stereo not shown) | 3.71
90 | O=C(NC1CCCCC1)c1ccc(NS(=O)(=O)c2cccc3cccnc23)cc1 | 12.5
91 | OC1(c2cccc(C(F)(F)F)c2)CCN(CCN2CCCCC2)CC1 | 16.2
